# Experimental data reported in the supplement of paper PMC11417369.
# The full ranking holds about 25,000 sequences; the median of “ln(normalized median fluorescence intensity)” is about 9.3, and the highest 2% start at about 10. The sample as a whole holds a higher share of the highest values than the screen did.
# Test system: PF3D7_0420300 AP2 domain 1 (GST-tagged)
# Assay: gcPBM binding intensity (ln(normalized median fluorescence intensity)); higher = stronger DNA binding
# Method in brief: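 Binding intensity is the highest Masliner-normalised natural-log median intensity over replicate spots in either probe orientation. To obtain it, GST-tagged P. falciparum DNA-binding domains made in E. coli were incubated for 1 h on an Agilent 4 × 180k array of primer-extended double-stranded 36-bp intergenic genomic probes plus negative controls. Detection used Alexa488 anti-GST antibody with scanning at 488 nm.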
row,Sequence,gcPBM binding intensity (ln)
1,TGAAAGAACCTGATTACACACATAAATTATATATAT [CACACA_site26],9.54
2,AACACGCGCGGACACACACACACACCCACATATATA [CACACA_site5252],10.4
3,TAAAATATAATAAAATGTACACGCATGCAATAGAAT [XGTACX_site7434],9.65
4,CTTACCAAAAGACACACACACACAAGATATATAAAT [CACACA_site6964],10.2
5,AAGAGAAAAATATATACACACACATAAATATATACA [CACACA_site8573],9.96
6,TATATATATATACCAACACACATACATATATATATA [CACACA_site8530],9.68
7,TAATATATGTATTGCACACCTATAACCATTATTTCT [CACACA_site1498],9.51
8,TACTAGCAAATACATACACACACACCCATATACATA [CACACA_site9163],10.1
9,CAAATACATGGACACACACACATATACAGATATATA [CACACA_site5854],10
10,CTATAAATGAATGTTTGTACTTAATAATAAAAGAAA [XGTACX_site3170],9.06
11,AAAGGGGAGATATGAACACACAAAAAAAAAATATAT [CACACA_site7378],9.58
12,AAGAAAAAAATTTATACAAGAATTTTTTATTATTAA [TGCATGCA_negctrl_site587],8.9
13,TATATATTAAACTTTGCACACATAATTTAACTACAA [CACACA_site3440],9.4
14,TAAAAAATAAAAATTGCACACTAAAAAATTACGCAC [CACACA_site9129],9.48
15,ATATTTTATATGTTCACACATACATAAACATATTTT [CACACA_site4948],9.34
16,CATGCAATATTAAACACACACTCATATAGCACAATA [CACACA_site6182],9.73
17,ATATTATATATATACACACACACATGCATGCACCTA [CACACA_site106],10.2
18,TTAATACCCAGACACACACACACAAAATAAAATACA [CACACA_site7968],10.1
19,ATTATAAGAAGGGGGGGTACATAAATATAAATGTAT [XGTACX_site5624],10.3
20,TTATTTAAACAAATCACACACAAATATATATACATA [CACACA_site2019],9.71
21,TTAAACGTACATAATACACACACATGTAGACATATA [CACACA_site8635],9.79
22,TAGTGATATAATTATGTGCACTTAATACAGGTCGAT,9.42
23,TGTAAATTTGGCATCACACATAAATAAACATATAAA [CACACA_site4497],9.4

row,Sequence,gcPBM binding intensity (ln)
1,ATTAAATAAACCATTACACACTTTTATGTTTTGAAA [CACACA_site1143],9.3
2,ATAACATATATATATACACACACATATATATATGAA [CACACA_site7983],9.79
3,ATATAAATTCAAATTACACACATTTATTTTTTTTAC [CACACA_site53],9.44
4,AATATATAAGTGTTGTGTACTAAAGTATTTTCCTAT [XGTACX_site1622],9.5
5,TAAAAGAAAGCACATACACACACAAAAAAAAAAAAG [CACACA_site8159],10.2
6,GCCAAAAGGATATGCACACACACACCCATATATATA [CACACA_site2198],10.2
7,AAAAAAAAAAAAAACACACACACAAGAGTATATAAA [CACACA_site6580],9.99
8,TATAAGCTTTCAATGTGTACATATTATTTTATTATT [XGTACX_site3988],9.44
9,GTATAATAGAAACACACACACACACCCAAAAAAAAA [CACACA_site2010],10.3
10,ACTATTAACAGTGTAGTGCAAAAAGGTTAATTATTA,9.42
11,CAACAATTTCGTCATACACACATTCAGAATATAGAT [CACACA_site7166],9.68
12,CATATACACCAACACACACACACACCCACAAAAAAA [CACACA_site496],10.2
13,GGAATATAAATACATACACACATATATATATATATA [CACACA_site4998],9.44
14,TATATATATATATATACACACACACCCATATATATA [CACACA_site8812],9.94
15,TATATATATATATATATATATATATATATATATATT [CACACA_negctrl_site1440],8.8
16,TATCTCATAGTATACACACACACACGCGCACATATA [CACACA_site6917],10.3
17,AATATAATATAATATAGTACGTAAAAATATTATACA [XGTACX_site2170],9.47
18,AAAAATATGAAGACACAATATAGAAATAAAAATATA [XGTACX_negctrl_site244],9.44
19,CATACATACATACATACACACATACCTATATTTATA [CACACA_site6769],9.79
20,TTTAAATACAGACATACACACATACACCCACATATA [CACACA_site8078],9.81
21,AACATTTTAAATTATACACACATTTTGAATATATAT [CACACA_site3470],9.54
22,ATAACAAAATAAAACACACACACAAATGTACAGATA [CACACA_site5358],10.3
23,AGCATCATTTTACACACATGCAAATGTAAAATAGGA [TGCATGCA_site460],9.43

row,Sequence,gcPBM binding intensity (ln)
1,AATATAAGCAAATACACACACACATATAAATATGTA [CACACA_site7741],10.2
2,ATAAAACAAAAACACACACACATACACAAAAAAAAA [CACACA_site3848],10.2
3,TTTTTTTTTTTTTTTTGTACATATATATAAAAAATA [XGTACX_site2772],8.49
4,AAGGATCACCCACAAACACACATATATATATATATA [CACACA_site559],9.76
5,GTATCAAAAGAATACACACACACATACATATATATA [CACACA_site3796],10.2
6,TATAAAATACTGTATCGATGGGGGAGGGCGCAGGGG [TGCATGCA_negctrl_site250],11
7,TAATTTTTATTCAAGAGTACACAAAAGATAACTAAA [XGTACX_site4060],9.14
8,TACTTACAGATAATAACACACAAGAAAAAAATAAAA [CACACA_site4716],9.8
9,ACAAAAAAAAAAAAAATACACACACATAAAAAAAAA [TGCATGCA_negctrl_site333],9.72
10,TATTTATATTTATATACACACATATATACCTATATA [CACACA_site7820],9.48
11,TGAATATTCATGTGTGTGCGCATGTTGTTAGACCAT [GTGCAC_site9869],9.69
12,AAAAAAAAAAGACACACACACACACGGAGATATATA [CACACA_site6216],10.3
13,AATAAACATAAATACACACACAAAAAAAAAAACATA [CACACA_site4396],10.3
14,TAAATTAAAAAAAATACACACACACCGACACATATA [CACACA_site9084],10
15,TTTTACTTAAAACACACACACACAAAAAAAAAAAAA [CACACA_site947],9.96
16,AAAAGATGCGCATACACACAGATGAATAACAAAAAA [CACACA_site6865],9.74
17,AACAATATATTGAATAGTACATATATATAAACATAT [XGTACX_site2811],9.46
18,ATAATCCTTAAACACACACACACACTAATAAATAAA [CACACA_site8052],10.2
19,AAAAAGAAAAAAAACACACACAAATATAAATAAATA [CACACA_site1183],9.98
20,TACCCACTAAAATACACACACACACCCACATATATA [CACACA_site6141],10.2
21,CTAAAATACAGACACACACACACATATATATATATA [CACACA_site4150],9.93
22,AAACAAATAAAATTTATTAAAAAGGTCATATTATTA [CACACA_negctrl_site85],9.12
23,AAAACACAATTTATTACACACATATATTATATATTA [CACACA_site1420],9.49

row,Sequence,gcPBM binding intensity (ln)
1,TCATTTCACAGACACACACACACAAGATATTTCCTT [CACACA_site7774],10
2,CACATACAGATATATACACACAAATATATATACTCA [CACACA_site4591],9.76
3,TATTTGGGTATTTTTACACACATTAAAATATATATA [CACACA_site5800],9.33
4,CATTTTAAAACAGACACACACCAAAAAAAAAAAAAA [CACACA_site6259],9.4
5,CATATATAAATATATACACACATACATACATACATA [CACACA_site5988],9.67
6,ATATAAAGAAAAGGAACACACAAATATATATATATA [CACACA_site463],9.57
7,ATTCATTCATATGTTACACACACACCGACACATAAA [CACACA_site5749],10
8,ATTTAGAAAAAATATACACACAGCCTAAACATGCAT [CACACA_site4067],9.64
9,CGCATACACGGACACACACACACATATATATATATA [CACACA_site4520],10.1
10,CCATAAAAAGGATACACACACACACCGACATATATA [CACACA_site4653],10.2
11,AATCAAAACATTAAAAAGAAAAAATATATATATATA [CACACA_negctrl_site366],9.03
12,AAAAAAAACAGACACACACACAAATACATACACAAA [CACACA_site705],10
13,AAACTTGACGGACACACACACACATATATAAAAAAA [CACACA_site4577],10
14,CTTTTTAATAAATATACACACACAAAAAAAAAAAAA [CACACA_site9316],9.73
15,ATTTTTCTTTTATTAACACACATATAAATAAATACA [CACACA_site2876],9.22
16,AGAATAAAAAGGAACACACACACACGCATATAAATA [CACACA_site7659],10.3
17,AATAAATATATAAATACACACAAACATACATATATA [CACACA_site9340],9.96
18,CTATTTCATAAACACACACACACAAACAAACATATA [CACACA_site8234],10.4
19,GTACCTATTTCATACACACACACACGCAAACAAACA [CACACA_site6590],10.3
20,GAAATATAATTTATTACACACATTTTAAAAAAATTC [CACACA_site1087],9.26
